Inconclusive results are not listed. The source made the active and inactive calls. Calls follow the shape of the dose curve; as a rule, active = well fitted inhibition curve with a large enough effect; inconclusive = small, poorly fitted or top-dose-only effect; inactive = flat fitted curve, though single readings scatter. Peptide text beside a SMILES is read from it.
Experiments:
Experiment in all cases: qHTS profiling for inhibitors of Plasmodium falciparum proliferation (AID 504749); also: nearly all actives have a fitted effect of over 60% in size
Conditions in all cases: P. falciparum in erythrocytes, SYBR Green DNA, 72 h; series mostly up to 28.7 µM
DFO2036 = test system: DFO2036
Method in brief: (§1)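 In a 72 h erythrocytic culture (37 C, humidified, 5% CO2) at 2.5% hematocrit and 0.3% starting parasitemia, compounds were tested; SYBR Green I in detergent lysis buffer stained parasite DNA overnight.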

DIV14 = test system: DIV14
Method in brief: as §1

DIV17 = test system: DIV17
Method in brief: as §1

DIV30 = test system: DIV30
Method in brief: as §1

Dd2 = test system: Dd2
Method in brief: as §1

ECU = test system: ECU
Method in brief: as §1

FAB9 = test system: FAB9
Method in brief: as §1

GB4 = test system: GB4
Method in brief: as §1

HB3 = test system: HB3
Method in brief: as §1

ICS = test system: ICS
Method in brief: as §1

JCK = test system: JCK
Method in brief: as §1

N140 = test system: N140
Method in brief: as §1

P93_24 = test system: P93_24
Method in brief: as §1

P94_40 = test system: P94_40
Method in brief: as §1

PAD = test system: PAD
Method in brief: as §1

PC15 = test system: PC15
Method in brief: as §1

PC26 = test system: PC26
Method in brief: as §1

PC49 = test system: PC49
Method in brief: as §1

SC27B = test system: SC27B
Method in brief: as §1

TAB109 = test system: TAB109
Method in brief: as §1

Measured: Potency
Potency is read from the fitted curve at half-maximal effect.

CCN(CC)Cc1cc(Nc2ccnc3cc(Cl)ccc23)ccc1O
active: DFO2036 0.0562 µM | DIV14 0.0809 µM | DIV17 0.114 µM | DIV30 0.181 µM | Dd2 0.0562 µM | ECU 0.0316 µM | FAB9 0.0398 µM | GB4 0.0405 µM | HB3 0.0355 µM | ICS 0.0398 µM | JCK 0.0891 µM | N140 0.0708 µM | P93_24 0.0355 µM | P94_40 0.0089 µM | PAD 0.0316 µM | PC15 0.178 µM | PC26 0.161 µM | PC49 0.1 µM | SC27B 0.0708 µM | TAB109 0.0501 µM

Cc1ccccc1
inactive: all assays above

CCCCCCCC(=O)O
inactive: all assays above

C[C@@H]1CCC2[C@@H](C)[C@@H](O)O[C@@H]3O[C@@]4(C)CC[C@@H]1[C@@]23OO4 (some centres undefined)
active: DFO2036 0.0016 µM | DIV14 0.003 µM | DIV17 0.0027 µM | DIV30 0.0024 µM | Dd2 0.001 µM | ECU 0.0009 µM | FAB9 0.0009 µM | GB4 0.0019 µM | HB3 0.0028 µM | ICS 0.001 µM | JCK 10 µM | N140 0.0016 µM | P93_24 0.001 µM | P94_40 0.001 µM | PAD 0.0014 µM | PC15 0.0009 µM | PC26 0.0027 µM | PC49 0.0003 µM | SC27B 0.002 µM | TAB109 0.001 µM

C[C@]12O[C@H](C[C@]1(O)CO)n1c3ccccc3c3c4c(c5c6ccccc6n2c5c31)CNC4=O
active: DFO2036 0.316 µM | DIV14 0.12 µM | DIV17 0.135 µM | DIV30 0.269 µM | Dd2 0.355 µM | ECU 0.398 µM | FAB9 2 µM | GB4 0.269 µM | HB3 0.447 µM | ICS 0.112 µM | JCK 4.47 µM | N140 0.282 µM | P93_24 0.355 µM | P94_40 0.282 µM | PAD 0.251 µM | PC15 0.447 µM | PC26 0.239 µM | PC49 0.891 µM | SC27B 0.316 µM | TAB109 0.355 µM

CC1=CCC(C(C)(C)O)CC1 (centres undefined)
inactive: all assays above

CC(NNC(=O)c1ccccc1)c1ccccc1 (centres undefined)
inactive: all assays above

C#CCOc1ccc2c(C)cc(=O)oc2c1
inactive: all assays above

CCCCC/C=C\C/C=C\CCCCCCCC(=O)O
inactive: all assays above

O=S(=O)(O)c1ccc2c(N=Nc3ccc(S(=O)(=O)O)c4ccccc34)c(O)c(S(=O)(=O)O)cc2c1
inactive: all assays above

COC(F)(F)C(Cl)Cl
inactive: all assays above

CC(=O)N[C@@H](CC(=O)O)C(=O)N[C@@H](CCC(=O)O)C(=O)O (Ac-Asp-Glu-OH)
inactive: all assays above

CCOC(C)=O
inactive: all assays above

COC(=O)[C@H]1[C@H]2C[C@@H]3c4[nH]c5ccccc5c4CCN3C[C@H]2C[C@@H](OC(=O)c2cc(OC)c(OC)c(OC)c2)[C@@H]1OC
active: DFO2036 0.355 µM | DIV14 0.19 µM | DIV17 0.239 µM | DIV30 0.135 µM | Dd2 0.0891 µM | ECU 0.316 µM | FAB9 1.26 µM | GB4 0.135 µM | HB3 0.794 µM | ICS 0.1 µM | JCK 0.891 µM | N140 0.199 µM | P93_24 0.126 µM | P94_40 0.316 µM | PAD 0.251 µM | PC15 0.447 µM | PC26 0.269 µM | PC49 0.251 µM | SC27B 0.355 µM | TAB109 0.398 µM

CCCCCCCCCCCCCCCC(=O)OCC(COC(=O)CCCCCCCCCCCCCCC)OC(=O)CCCCCCCCCCCCCCC
not listed: TAB109
inactive: all other assays above

CC1=C(/C=C/C(C)=C/C=C/C(C)=C/C=C/C=C(C)/C=C/C=C(C)/C=C/C2=C(C)CCCC2(C)C)C(C)(C)CCC1
inactive: all assays above

CCCCC(C)(O)C/C=C/[C@H]1[C@H](O)CC(=O)[C@@H]1CCCCCCC(=O)OC (some centres undefined)
inactive: all assays above

CCCC(=O)Nc1ncnc2c1ncn2C1OC2COP(=O)(O)OC2C1OC(=O)CCC (centres undefined)
inactive: all assays above

Cc1cn([C@H]2C[C@H](O)[C@@H](CO)O2)c(=O)[nH]c1=O
inactive: all assays above

CC(C(=O)O)c1ccc(N2Cc3ccccc3C2=O)cc1 (centres undefined)
inactive: all assays above

CCC(=O)NCCC1CCc2ccc3c(c21)CCO3 (centres undefined)
inactive: all assays above

CC(O)CO (centres undefined)
inactive: all assays above

O=C1C(=O)c2ncccc2-c2cccnc21
active: DFO2036 1 µM | DIV14 0.953 µM | DIV17 0.953 µM | DIV30 1.51 µM | Dd2 1.12 µM | ECU 2 µM | FAB9 7.94 µM | GB4 0.849 µM | HB3 1 µM | ICS 0.631 µM | JCK 10 µM | N140 1.26 µM | P93_24 0.891 µM | P94_40 0.794 µM | PAD 0.794 µM | PC15 0.891 µM | PC26 1.07 µM | PC49 3.55 µM | SC27B 2.82 µM | TAB109 1 µM

— PubChem BioAssay (NCATS)
